Reference: PubChem BioAssay AID1159580 (chemical genetic matrix, 2015)
Values joined by “and” are separate entries in the source; they are usually repeats but may differ in a detail not shown here. Equal values may be shown once. About 2,000 (36%) of roughly 5,500 compounds were called active. Inconclusive results (about 18%) are left out. Rule as the data show it: active = normalized growth mostly below about 0.91 (no sharp cut-off); inconclusive = no clear call, values can overlap the other calls; inactive = mostly above about 0.92. The list shows a part of the results.

Experiment: chemical genetic growth profiling, strain panel (AID 1159580);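 also: tested at 20 µM; growth read once vehicle control cultures reached saturation at 30 °C; 1 = growth at the plate median or of vehicle wells; lower values mean less growth of the strain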
Conditions: S. cerevisiae deletion strains, growth OD

Measured: normalized growth

C/C=C/CC(C)C(O)C1C(=O)NC(CC)C(=O)N(C)CC(=O)N(C)C(CC(C)C)C(=O)NC(C(C)C)C(=O)N(C)C(CC(C)C)C(=O)NC(C)C(=O)NC(C)C(=O)N(C)C(CC(C)C)C(=O)N(C)C(CC(C)C)C(=O)N(C)C(C(C)C)C(=O)N1C (stereo not given)
active: locus YDL185W, strain tfp1, hits give low values 0.358 | locus YDR137W, strain rgp1, hits give low values 0.637
inactive: locus YAL013W, strain DEP1, hits give low values 0.998 | locus YAL021C, strain ccr4, hits give low values 1.02 | locus YAL026C, strain drs2, hits give low values 1 | locus YAL030W, strain snc1, hits give low values 1.02 | locus YAL040C, strain CLN3, hits give low values 1.04 | locus YBL061C, strain skt5, hits give low values 1.01 | locus YBR009C, strain hhf1, hits give low values 1.01 | locus YBR021W, strain FUR4, hits give low values 1.02 | locus YBR023C, strain chs3, hits give low values 1.01 | locus YBR171W, strain sec66, hits give low values 1.01 | locus YBR229C, strain ROT2, hits give low values 0.972 | locus YBR231C, strain swc5, hits give low values 1.02 | locus YBR279W, strain paf1, hits give low values 1.02 | locus YCL011C, strain gbp2, hits give low values 1.01 | locus YCL016C, strain dcc1, hits give low values 0.996 | locus YCL029C, strain bik1, hits give low values 1.01 | locus YCL061C, strain MRC1 (second series), hits give low values 0.983 | locus YCL061C, strain MRC1, hits give low values 1.02 | locus YCL069W, strain vba3, hits give low values 1.02 | locus YCR088W, strain abp1, hits give low values 1.02 | locus YDL005C, strain med2, hits give low values 1.01 | locus YDL035C, strain GPR1, hits give low values 0.979 | locus YDL040C, strain nat1, hits give low values 1.01 | locus YDL074C, strain BRE1, hits give low values 0.937 | locus YDL101C, strain DUN1, hits give low values 0.988 | locus YDL134C, strain PPH21, hits give low values 0.983 | locus YDL192W, strain arf1, hits give low values 1 | locus YDR001C, strain nth1, hits give low values 1.01 | locus YDR069C, strain doa4, hits give low values 1.03 | locus YDR101C, strain arx1, hits give low values 1.02 | locus YDR150W, strain NUM1, hits give low values 0.996 | locus YDR159W, strain sac3, hits give low values 0.993 | locus YDR162C, strain NBP2, hits give low values 0.952 | locus YDR195W, strain ref2 1.01 | locus YDR297W, strain sur2, hits give low values 1.02 | locus YDR318W, strain mcm21, hits give low values 1.03 | locus YDR334W, strain swr1, hits give low values 1.02 | locus YDR335W, strain msn5, hits give low values 1.02 | locus YDR388W, hits give low values 1.03 | locus YDR392W, strain spt3, hits give low values 0.873 | locus YDR502C, strain sam2, hits give low values 1.01 | locus YEL003W, strain gim4, hits give low values 1.02 | locus YEL037C, strain rad23, hits give low values 1.06 | locus YEL061C, strain CIN8 (second series), hits give low values 1 | locus YEL061C, strain CIN8, hits give low values 0.996 | locus YER002W, strain NOP16, hits give low values 0.966 | locus YER015W, strain faa2, hits give low values 1.02 | locus YER016W, strain bim1, hits give low values 1.02 | locus YER110C, hits give low values 1.02 | locus YER111C, strain swi4, hits give low values 0.99 | locus YER155C, strain BEM2 (second series), hits give low values 0.952 | locus YER155C, strain BEM2, hits give low values 1.03 | locus YER167W, strain BCK2, hits give low values 1.03 | locus YFR010W, strain ubp6, hits give low values 1 | locus YGL078C, strain dbp3, hits give low values 1.02 | locus YGL086W, strain mad1, hits give low values 1.02 | locus YGL167C, strain pmr1, hits give low values 1.03 | locus YGL173C, strain kem1, hits give low values 1.02 | locus YGL227W, strain vid30, hits give low values 1.02 | locus YGL240W, strain doc1, hits give low values 0.978 | locus YGL248W, strain PDE1, hits give low values 0.985 | locus YGL253W, strain hxk2, hits give low values 1.02 | locus YGR078C, strain PAC10, hits give low values 0.964 and 1.01 | locus YGR135W, strain pre9, hits give low values 0.991 | locus YGR229C, strain SMI1, hits give low values 0.937 and 1.01 | locus YGR252W, strain gcn5, hits give low values 0.913 | locus YHR013C, strain ard1, hits give low values 1.03 | locus YHR027C, strain rpn1, hits give low values 1.03 | locus YHR030C, strain SLT2, hits give low values 1.02 and 0.977 | locus YHR079C, strain IRE1 (second series), hits give low values 1.03 | locus YHR079C, strain IRE1, hits give low values 0.991 | locus YHR094C, strain hxt1, hits give low values 1.02 | locus YHR129C, strain ARP1, hits give low values 1.01 | locus YHR142W, strain chs7, hits give low values 1.02 | locus YHR200W, strain rpn10, hits give low values 1.02 | locus YIL066C, strain RNR3, hits give low values 0.986 | locus YIL073C, strain SPO22, hits give low values 1.02 | locus YIL125W, strain kgd1, hits give low values 1 | locus YIR030C, strain dcg1, hits give low values 1.02 | locus YJL092W, strain hpr5, hits give low values 1.02 | locus YJL095W, strain BCK1 (second series), hits give low values 1.03 | locus YJL095W, strain BCK1, hits give low values 0.908 and 0.989 | locus YJL115W, strain asf1, hits give low values 1.02 | locus YJL129C, strain trk1, hits give low values 1.08 | locus YJL134W, strain LCB3, hits give low values 1 | locus YJL154C, strain vps35, hits give low values 1.01 | locus YJL164C, strain tpk1, hits give low values 1.04 | locus YJL166W, strain qcr8, hits give low values 1.02 | locus YJL168C, strain set2, hits give low values 1.03 | locus YJL187C, strain SWE1 (second series), hits give low values 0.968 | locus YJL187C, strain SWE1, hits give low values 1.02 | locus YJR043C, strain POL32, hits give low values 1 | locus YJR066W, strain TOR1, hits give low values 0.959
